Consider six compounds from PubChem BioAssay (NCATS).

The nature of assay [1]: qHTS for identification of novel therapeutic agents for treatment of microphthalmiaassociated transcription factor (MiT) renal cell carcinoma (RCC) (AID 1963991). The conditions noted are these: CellTiter-Glo, 48 h, stronger effect = lower value. The procedure, abridged: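 Three TFE3-fusion RCC cell lines (UOK109, UOK124, UOK145), 500 cells/well, were exposed to the 1912-compound MIPE 4.0 library for 48 hours at 37 C. Viability was read by CellTiter-Glo luminescence, normalised to DMSO (100%) and empty wells (0%), with 11-concentration curve fits.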

Assay [2] is described as follows: qHTS profiling for inhibitors of Plasmodium falciparum proliferation (AID 504749). Further: nearly all actives have a fitted effect of over 60% in size. Further: potency means the concentration at half of the fitted maximal effect.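 On activity, negative = inhibition: 0% = DMSO vehicle and full inhibition = artemisinin control.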 To be noted: P. falciparum in erythrocytes, SYBR Green DNA, 72 h. The procedure, abridged:
(§1)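 P. falciparum-infected erythrocytes (0.3% parasitemia, 2.5% hematocrit final) were exposed to compounds for 72 h at 37 C in 5% CO2, then lysed with SYBR Green buffer overnight at room temperature; parasite DNA fluorescence was normalized to artemisinin and DMSO controls.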
(qHTS replaces the single test concentration by a dilution series.)

The next assay concerns 3D7. The assay is described as above. The conditions noted are these: P. falciparum in erythrocytes, SYBR Green DNA, 72 h; series mostly up to 28.7 µM. The procedure, abridged:
as §1

The subject of another assay is 7G8. The description is as above. The conditions noted are these: P. falciparum in erythrocytes, SYBR Green DNA, 72 h; series mostly up to 28.7 µM. The procedure, abridged:
as §1

The next assay concerns AA1029. The assay is described as above. The conditions noted are these: P. falciparum in erythrocytes, SYBR Green DNA, 72 h; series mostly up to 28.7 µM. The procedure, abridged:
as §1

The next assay deals with AS120. Described as above. The conditions noted are these: P. falciparum in erythrocytes, SYBR Green DNA, 72 h; series mostly up to 28.7 µM. The procedure, abridged:
as §1

The next assay concerns ATS189. The assay is described as above. To be noted: P. falciparum in erythrocytes, SYBR Green DNA, 72 h; series mostly up to 28.7 µM. The procedure, abridged: as §1
The test system of the next assay is ATS95. The description is as above. To be noted: P. falciparum in erythrocytes, SYBR Green DNA, 72 h; series mostly up to 28.7 µM. The procedure, abridged: as §1
Another assay concerns C2A. The description is as above. The conditions noted are these: P. falciparum in erythrocytes, SYBR Green DNA, 72 h; series mostly up to 28.7 µM. The procedure, abridged: as §1
The next assay relates to CP185. The assay is described as above. The conditions noted are these: P. falciparum in erythrocytes, SYBR Green DNA, 72 h; series mostly up to 28.7 µM. The procedure, abridged:
as §1

The test system of a further assay is CP191. The assay is described as above. To be noted: P. falciparum in erythrocytes, SYBR Green DNA, 72 h; series mostly up to 28.7 µM. The procedure, abridged: as §1
The test system of the next assay is CP192. The assay is described as above. To be noted: P. falciparum in erythrocytes, SYBR Green DNA, 72 h; series mostly up to 28.7 µM. The procedure, abridged:
as §1

The subject of another assay is CP194. Described as above. To be noted: P. falciparum in erythrocytes, SYBR Green DNA, 72 h; series mostly up to 28.7 µM. The procedure, abridged:
as §1

In a further assay the test system is CP201. The description is as above. The conditions noted are these: P. falciparum in erythrocytes, SYBR Green DNA, 72 h; series mostly up to 28.7 µM. The procedure, abridged:
as §1

The test system of a further assay is CP203. The assay is described as above. The conditions noted are these: P. falciparum in erythrocytes, SYBR Green DNA, 72 h; series mostly up to 28.7 µM. The procedure, abridged: as §1
For a further assay, the system named is CP211. The description is as above. The conditions noted are these: P. falciparum in erythrocytes, SYBR Green DNA, 72 h; series mostly up to 28.7 µM. The procedure, abridged:
as §1

The test system of another assay is CP215. Described as above. The conditions noted are these: P. falciparum in erythrocytes, SYBR Green DNA, 72 h; series mostly up to 28.7 µM. The procedure, abridged: as §1
The next assay has as its system CP217. The assay is described as above. To be noted: P. falciparum in erythrocytes, SYBR Green DNA, 72 h; series mostly up to 28.7 µM. The procedure, abridged: as §1
Another assay concerns CP237. The assay is described as above. The conditions noted are these: P. falciparum in erythrocytes, SYBR Green DNA, 72 h; series mostly up to 28.7 µM. The procedure, abridged:
as §1

[3] abbreviates: TFE3-RCC UOK109 viability, measured here: UOK109 Z-AUC.
Setting [4] is: TFE3-RCC viability, measured here: UOK124 Z-AUC.
Where [5] appears, read: TFE3-RCC viability, measured here: UOK145 Z-AUC.
The mark [6] stands for this setting: at 28.7 µM (top of the series), parasite line A.
Setting [7] is: at 28.7 µM (top of the series), parasite line B.
Where [8] appears, read: at 12.8 µM (top of the series), parasite line A.
The mark [9] stands for this setting: at 12.8 µM (top of the series), parasite line B.

Inconclusive results are not listed. Calls of active or inactive are those of the source. The call rests on the fitted dose curve; in most records, active means well fitted inhibition curve with a large enough effect; inconclusive means small, poorly fitted or top-dose-only effect; inactive means flat fitted curve, though single readings scatter.

Turning to `CN1CCN(c2c(F)cc3c(=O)c(C(=O)O)cn(CCF)c3c2F)CC1`, the figures for the z-score in [1] (setting [3]), in assay [1] (setting [4]) and in assay [1] (setting [5]) were 1.29, -0.24 and 0.785, respectively. For the same compound, the values for the activity, negative = inhibition in assay [2] (setting [6]) and in assay [2] (setting [7]) were 1.69% (inactive) and 7.79% (inactive), respectively. Also, the Potency entry in the assay with 3D7, in the assay on 7G8, in the assay with AA1029, in the assay with AS120, in the assay on ATS189 and in the assay with ATS95 was “inactive” throughout. For the same compound, the Potency entry in the assay with C2A, in the assay on CP185, with CP191, in the assay on CP192, in the assay on CP194 and with CP201 was “inactive” in each case. The Potency entry in the assay on CP203, with CP211, in the assay on CP215, with CP217 and in the assay on CP237 was “inactive” in each case.

For the compound `COc1cnc(NS(=O)(=O)c2ccc(N)cc2)nc1`, the activity, negative = inhibition is 3.37% (inactive) in assay [2] (setting [8]) and 2.7% (inactive) in [2] (setting [9]). Besides, the Potency result in the assay on 3D7, with 7G8, in the assay with AA1029, in the assay on AS120, in the assay on ATS189 and in the assay on ATS95 was “inactive” throughout. Also, the Potency entry with C2A, in the assay on CP185, in the assay on CP191, with CP192, with CP194 and in the assay with CP201 was “inactive” in each case. Further, the Potency entry with CP203, in the assay with CP211, in the assay with CP215, with CP217 and in the assay on CP237 was “inactive” throughout.

With `CCOc1cc(N)c(Cl)cc1C(=O)NCC1CN(Cc2ccc(F)cc2)CCO1` (centres undefined), the z-score in [1] (setting [3]) was -0.211; in assay [1] (setting [4]), 0.779; in [1] (setting [5]) it was 0.352. In addition, the Potency in assay [2] (parasite line A) was 2.51 µM (active); in assay [2] (parasite line B), 11.2 µM (active); in the assay with 7G8, 11.2 µM (active); in the assay on AA1029 it was 12.6 µM (active); in the assay on AS120 it was 8.91 µM (active); in the assay on ATS189, 5.01 µM (active). The Potency was 10 µM (active) in the assay with ATS95; 11.2 µM (active) with C2A; 10 µM (active) in the assay with CP185; 3.98 µM (active) in the assay with CP191; 12 µM (active) with CP194; 12 µM (active) with CP211. The Potency with CP215 was 10.7 µM (active); with CP217, 4.47 µM (active); in the assay on CP237 it was 11.2 µM (active).

`CCn1cc(C(=O)O)c(=O)c2cc(F)c(N3CCNCC3)cc21`: the z-score came to 1.12 in [1] (setting [3]), 2.59 in [1] (setting [4]) and 1.26 in [1] (setting [5]). In addition, the activity, negative = inhibition in [2] (setting [8]) is -24.5% (inactive); in assay [2] (setting [9]), -18% (inactive). Besides, the Potency result in the assay with 3D7, in the assay with 7G8, with AA1029, in the assay with AS120, in the assay with ATS189 and with ATS95 was “inactive” in each case. In addition, the Potency entry with C2A, in the assay on CP191, with CP192, in the assay on CP201, in the assay with CP215 and in the assay with CP217 was “inactive” each time.

With `Cc1noc(NS(=O)(=O)c2ccc(N)cc2)c1C`, the figures for the activity, negative = inhibition in assay [2] (setting [6]) and in assay [2] (setting [7]) were 13.7% (inactive) and 4.61% (inactive), respectively. The Potency entry in the assay with 3D7, with 7G8, with AA1029, with AS120, in the assay with ATS189 and in the assay with ATS95 was “inactive” each time. The Potency result with C2A, with CP185, in the assay with CP191, in the assay with CP192, in the assay on CP194 and in the assay on CP201 was “inactive” each time. The Potency entry in the assay with CP211, in the assay on CP215, in the assay with CP217 and with CP237 was “inactive” in each case.

Consider `NC(=O)N1c2ccccc2CC(=O)c2ccccc21`, for which the z-score in assay [1] (setting [3]) was 0.211; in assay [1] (setting [4]) it was 0.361; in assay [1] (setting [5]), -0.025. The activity, negative = inhibition is -5.05% (inactive) in [2] (setting [6]) and -8.83% (inactive) in [2] (setting [7]). Further, the Potency entry in the assay with 3D7, with 7G8, in the assay with AA1029, with AS120, in the assay with ATS189 and in the assay with ATS95 was “inactive” each time. Moreover, the Potency entry in the assay with C2A, in the assay on CP185, with CP191, in the assay on CP192, in the assay on CP194 and with CP201 was “inactive” in each case. Besides, the Potency result in the assay on CP211, in the assay with CP217 and in the assay with CP237 was “inactive” in each case.
